# Hit rate of the full screen: of about 310,000 compounds, about 14,000 (4.5%) showed an effect of 50% or more. The effect is printed as a negative number. The entries come from a sample that favours strong results as a whole.
# Target: human ether-à-go-go-related gene (hERG) potassium channel (human, UniProt Q12809)
# Experiment: primary screen, population patch clamp on CHO cells stably expressing hERG; higher = less effect of the substance
# 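Note: peak tail current of the secondary pulse compared with the same well before compound.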
# Sequence of human ether-à-go-go-related gene (hERG) potassium channel (Q12809 whole entry, looked up): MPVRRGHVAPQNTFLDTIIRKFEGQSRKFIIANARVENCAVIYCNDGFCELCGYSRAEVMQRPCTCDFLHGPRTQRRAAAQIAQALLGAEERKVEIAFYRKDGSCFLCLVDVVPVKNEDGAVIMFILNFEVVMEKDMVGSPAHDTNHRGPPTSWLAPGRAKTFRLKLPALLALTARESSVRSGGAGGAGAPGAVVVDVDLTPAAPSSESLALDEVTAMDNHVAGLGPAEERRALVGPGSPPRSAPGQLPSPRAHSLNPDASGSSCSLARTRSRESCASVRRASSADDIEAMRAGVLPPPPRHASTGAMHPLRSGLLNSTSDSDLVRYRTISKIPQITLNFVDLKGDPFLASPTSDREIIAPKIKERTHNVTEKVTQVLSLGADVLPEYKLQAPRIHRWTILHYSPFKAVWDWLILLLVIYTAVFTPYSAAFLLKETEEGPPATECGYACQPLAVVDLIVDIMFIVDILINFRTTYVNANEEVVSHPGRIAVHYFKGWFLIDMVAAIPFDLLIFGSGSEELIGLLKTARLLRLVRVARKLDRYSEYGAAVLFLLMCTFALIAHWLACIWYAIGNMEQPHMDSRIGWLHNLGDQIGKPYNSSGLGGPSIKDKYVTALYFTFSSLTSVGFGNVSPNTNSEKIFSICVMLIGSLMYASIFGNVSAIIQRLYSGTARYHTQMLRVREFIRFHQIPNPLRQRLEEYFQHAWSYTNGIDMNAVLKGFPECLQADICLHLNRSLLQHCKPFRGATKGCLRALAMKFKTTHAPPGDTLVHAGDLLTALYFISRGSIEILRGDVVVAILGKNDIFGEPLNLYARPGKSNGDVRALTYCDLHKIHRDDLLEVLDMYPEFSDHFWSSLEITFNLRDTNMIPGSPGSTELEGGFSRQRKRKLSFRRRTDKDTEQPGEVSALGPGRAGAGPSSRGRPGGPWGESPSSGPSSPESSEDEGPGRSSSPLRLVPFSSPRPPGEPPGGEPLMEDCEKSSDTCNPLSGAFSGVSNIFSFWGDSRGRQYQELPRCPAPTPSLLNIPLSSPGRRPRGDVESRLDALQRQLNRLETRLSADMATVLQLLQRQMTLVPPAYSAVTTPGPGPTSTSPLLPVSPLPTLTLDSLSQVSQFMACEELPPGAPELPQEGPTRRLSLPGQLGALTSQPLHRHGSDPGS
row,Compound,"hERG current change (%, negative = inhibition) at 10uM [%]"
1,CCCn1cc(CN2CCCC(C(=O)c3cccc(OC(C)C)c3)C2)c(C)n1 (stereo not drawn),-35.5
2,O=S(=O)(c1ccc(Cl)cc1)c1nc(-c2ccco2)oc1N1CCCCC1,-7.91
3,CC1(C)CC(=O)C(C=NCCN2CCN(C(=O)Cc3ccc(F)cc3)CC2)=C(O)C1,-23.5
4,Cc1ccc(NC(=O)c2ccc3c(c2)OCO3)cc1Cl,-2.98
5,COc1ccccc1C(=O)NNC(=O)c1ccc(C)cc1,9.24
6,Cn1c(SCCOc2ccc(Cl)cc2)nnc1-c1ccncc1,-56.3
7,COc1cc(C(=O)N2CCN(C3CCCCC3)CC2)cc(OC)c1OC.O=C(O)C(=O)O,2.07
8,CCNC(=O)NS(=O)(=O)c1cnccc1Nc1cccc(Cl)c1,25.1
9,CCOc1ccc(-n2c(N)c(C(=O)N3CCN(C)CC3)sc2=S)cc1,-51
10,COc1cccc(C(=O)N2CCN(C(=O)c3cccc(F)c3)CC2)c1,-0.0938
11,Br.CN1C(c2ccc(F)cc2)=CS/C1=C(/C#N)c1nnc(N2CCOCC2)n1-c1ccccc1,-23.8
12,Cc1ccc(-n2ncc(C(=O)Nc3cc(Cl)ccc3Cl)c2C2CCNCC2)cc1.Cl,-62
13,O=C(NCCCn1ccnc1)c1noc2c1CCc1ccccc1-2,-45.9
14,COc1ccc(CCC(=O)N2CCN(C3CCCCC3)CC2)cc1,-69.1
15,COc1ccc(/C=N/NC(=O)c2cccnc2)cc1CN1CCOCC1,13.6
16,N#Cc1ccc(Oc2ccc(C(F)(F)F)cc2NC(=O)c2ccc(F)cc2)cc1,-70.2
17,O=C(NCC1CCCO1)c1ccc(NC(=O)c2cccc([N+](=O)[O-])c2)cc1 (stereo not drawn),3.68
18,CC(C)Sc1nc2c(c(=O)[nH]c(=O)n2C)n1Cc1ccc(Cl)cc1,-13.3
19,COc1cccc(CN2CCN(C(c3ccccc3)c3ccccc3)CC2)c1O.O=C(O)C(=O)O,-64.5
20,Cc1sc2nc(CN3CCCC3)nc(N3CCN(C(=O)c4ccco4)CC3)c2c1C,-68.6
21,CCC(Oc1ccccc1)C(=O)Nc1ccccc1C(=O)N1CCN(C)CC1 (stereo not drawn),0.0528
22,CC(O)c1nc2ccccc2n1Cc1ccccc1 (stereo not drawn),3.15
23,Cc1nc2ccn(Cc3ccccc3)c(=O)c2cc1C(=O)N1CCN(c2ccc(F)cc2)CC1,-78.5
24,CCOC(=O)c1cc2sc(C)cc2n1CC(=O)N1CCOCC1,7.06
25,CC(C)NC(=O)Cn1nc(C(F)(F)F)c2c1CCC2,7.42
26,CCNC(=S)N1CCN(c2nc(CC)nc3sc4c(c23)CCCC4)CC1,-15.4
27,Cc1ccc(OCC(=O)N2CCN(Cc3ccc4c(c3)OCO4)CC2)cc1.O=C(O)C(=O)O,-15.7
